# Data reported in the supplement of paper PMC12636033.
# ± gives the standard deviation of the averaged measurements. Over roughly 33,000 sequences, “E-score (rank enrichment, -0.5 to 0.5)” has its median near -0.0075; the highest 2% begin near 0.23. This is one part of a sample in which the highest values are shown more often than they occur.
# Test system: WT Max(13-93) synthetic (M65Nle)
# Assay: PBM 8-mer E-score (E-score (rank enrichment, -0.5 to 0.5)); higher = stronger preferential binding
# Method: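 Protein binding microarray (universal PBM chip covering all 10-mers in fixed probe flanks) with chemically synthesized human Max(13-93) bHLH-LZ analogs (not full-length Max) bearing noncanonical residues (hArg, Tha, Aib, Nle at 65) and aromatic Cys staples. Read-out per 8-mer (and its reverse complement): E-score (rank-based enrichment, -0.5 to 0.5) and Z-score of median probe intensity.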
row,Sequence,PBM 8-mer E-score
1,ATATTACG,0.241 ± 0.0048
2,AAACATAA,0.244 ± 0.059
3,GCGTGTAC,0.125 ± 0.015
4,GAACAACA,0.0194 ± 0.12
5,ATAAAAAA,0.19 ± 0.044
6,CCGTGTCG,-0.151 ± 0.011
7,GGCTATAA,-0.0145 ± 0.049
8,AGGTGTTG,-0.0777 ± 0.036
9,AGGTGTAT,0.136 ± 0.019
10,ACAGGCGA,-0.138 ± 0.092
11,ATAATATG,0.2169 ± 0.00097
12,CTTGTAGA,-0.146 ± 0.15
13,ATGCAACA,0.229 ± 0.099
14,ATGGACAA,0.0228 ± 0.022
15,CATGTCCA,0.124 ± 0.026
16,GCACGTTA,0.194 ± 0.078
17,AATTACAT,0.135 ± 0.0071
18,ATGCATGG,0.156 ± 0.079
19,ATGCCACG,0.259 ± 0.059
20,CCATGGTA,0.0299 ± 0.078
21,ACAGGTTA,0.0367 ± 0.075
22,GATTCATA,-0.0144 ± 0.0027

row,Sequence,PBM 8-mer E-score
1,CATGCTGG,0.314 ± 0.04
2,GAGATGCC,0.078 ± 0.063
3,AACGCTCG,-0.131 ± 0.017
4,CTATAATA,0.125 ± 0.03
5,CCGGCCCA,-0.197 ± 0.085
6,TAAATATA,0.253 ± 0.0074
7,CAAAGTAA,0.0802 ± 0.022
8,CACATGCC,0.258 ± 0.024
9,CATGTTGC,0.12965 ± 2.8e-05
10,CACCTTCA,-0.109 ± 0.0089
11,GACCGATA,-0.0238 ± 0.067
12,AATCACCT,0.115 ± 0.11
13,AGTTATCA,0.07501 ± 0.00026
14,GGAGCTTA,-0.168 ± 0.098
15,CATGTGAA,0.249 ± 0.059
16,CACAATAC,0.204 ± 0.018
17,ACCATACA,0.0446 ± 0.2
18,CCGTGGTC,-0.211 ± 0.023
19,ATGGTAAT,0.24 ± 0.019
20,ACTGATCG,-0.106 ± 0.045
21,AAATTGTT,0.0622 ± 0.024
22,ATTTCGTG,0.0519 ± 0.051

row,Sequence,PBM 8-mer E-score
1,AAAACGTC,0.0934 ± 0.022
2,AATGTTGA,-0.0484 ± 0.091
3,ATCATCAA,-0.0899 ± 0.0026
4,AATATATA,0.175 ± 0.01
5,ACTACAAC,0.253 ± 0.024
6,CAACGTGG,0.172 ± 0.03
7,TGGTAAAA,0.0895 ± 0.03
8,ATATATGG,0.244 ± 0.055
9,ATGTGTTG,0.247 ± 0.035
10,AATACATA,0.211 ± 0.11
11,ACACGTGG,0.4934 ± 0.00068
12,ACTTGCTA,0.0291 ± 0.18
13,TTACAAAA,0.225 ± 0.024
14,AACAATAC,0.236 ± 0.036
15,GTCCTAAC,-0.0552 ± 0.13
16,CACGGTCG,-0.27 ± 0.0093
17,ATACTCCC,0.0233 ± 0.061
18,AAAGTACG,0.0681 ± 0.065
19,AACAATAA,0.213 ± 0.15
20,ATTATATG,0.176 ± 0.035
21,TTGAAAAA,0.234 ± 0.043
22,GTGTGATA,0.161 ± 0.094

row,Sequence,PBM 8-mer E-score
1,AGTGCAGA,0.0828 ± 0.16
2,CCAACTCG,-0.00075 ± 0.037
3,GCGTTTTA,0.0184 ± 0.062
4,CCACGTAG,-0.0793 ± 0.044
5,ACTATATA,0.274 ± 0.0075
6,TATTTGAA,0.0846 ± 0.018
7,ATCATGTA,0.169 ± 0.004
8,AGATGGTG,0.00749 ± 0.089
9,TCATTGCA,0.0909 ± 0.036
10,GGACTGCC,-0.0905 ± 0.19
11,AACAAGAT,0.11 ± 0.095
12,ACAAGCAC,0.0152 ± 0.013
13,GACGTCGC,-0.091 ± 0.13
14,CGACACCG,-0.265 ± 0.12
15,AACGCGGA,-0.0101 ± 0.013
16,CGCGAGAA,-0.0592 ± 0.072
17,ATGTAACA,0.239 ± 0.027
18,CATGCTCC,0.18 ± 0.012
19,CCAAACAC,0.242 ± 0.076
20,ATAACTAT,0.143 ± 0.042
